Activity calls are given as the source filed them. The call rests on the fitted dose curve; in most records, active means well fitted activation curve with a large enough effect; inactive means flat fitted curve, though single readings scatter.
Target: Pyruvate kinase PKM (Homo sapiens) (UniProt P14618)
Test: qHTS for Activators of Human Muscle Isoform Pyruvate Kinase: Extended Characterization Using A Lactate Dehydrogenase (LDH) Assay
Conditions: purified hPK-M2, LDH-coupled NADH fluorescence kinetic
Source text: Human pyruvate kinase muscle 2 (hPK-M2)enzyme was supplied as a highly purified (>95% pure) preparation from Harvard Medical School and a secondary assay was used to evaluate compounds. This assay couples the formation of pyruvate from hPK-M2 using lactate dehydrogenase (LDH) and NADH. The depletion of NADH is followed in a fluorescent-based kinetic assay that follows the formation of pyruvate to lactate, as catalyzed LDH (described by Hannaert et al., 2002)1 Pyruvate kinase substrates, PEP and ADP, were present in the assay at 0.1 mM and 4 mM respectively. In this kinetic assay initial rates were determined by following the fluorescence of NADH depletion. NIH Chemical Genomics Center [NCGC] NIH Molecular Libraries Probe Centers Network [MLPCN] MLPCN Grant: MH085679 Assay Submitter (PI): Matthew G. Vander Heiden, Harvard Medical School
Three uL of substrate mix (final concentration, 50 mM Tris-Cl pH 8.0, 200 mM KCl, 15 mM MgCl2, 0.1 mM PEP, 4.0 mM ADP, and 0.2 mM NADH) was dispensed into black-solid 1536 well plates. 23 nL of compounds were delivered by a pin tool and 1 uL of enzyme mix (final concentrations, 10 nM hPK-M2 and 1 uM of LDH) was added. Plates were immediately placed in ViewLux (Perkin Elmer) and NADH fluorescence was determined at 30 second exposure intervals for between 3 and 6 minutes. Data were normalized to the uninhibited and EC100 activation using known activators such as fructose-bis-phosphate.

Chain of Pyruvate kinase PKM (Homo sapiens) (P14618 whole entry, looked up, canonical isoform): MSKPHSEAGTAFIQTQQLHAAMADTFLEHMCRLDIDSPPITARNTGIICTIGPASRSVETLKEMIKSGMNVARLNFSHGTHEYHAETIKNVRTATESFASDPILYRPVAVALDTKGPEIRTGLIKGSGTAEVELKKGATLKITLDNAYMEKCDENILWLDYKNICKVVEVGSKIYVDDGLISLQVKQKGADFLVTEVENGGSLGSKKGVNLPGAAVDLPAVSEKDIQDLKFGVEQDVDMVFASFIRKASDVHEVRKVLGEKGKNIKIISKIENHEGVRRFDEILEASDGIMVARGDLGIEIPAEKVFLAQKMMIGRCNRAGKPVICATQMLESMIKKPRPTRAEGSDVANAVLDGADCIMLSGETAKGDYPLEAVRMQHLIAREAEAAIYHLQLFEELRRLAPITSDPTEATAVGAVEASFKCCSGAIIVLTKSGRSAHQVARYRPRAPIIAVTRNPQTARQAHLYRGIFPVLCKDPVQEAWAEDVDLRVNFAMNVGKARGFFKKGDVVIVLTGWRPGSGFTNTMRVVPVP

Potency, active:
Cc1cc2c(s1)c1cnn(Cc3cc(F)c(F)cc3F)c(=O)c1n2C 398 nM, Cc1cc2c(s1)c1cnn(Cc3ccc(F)cc3F)c(=O)c1n2C 224 nM, Cc1cc2c(s1)c1cnn(Cc3cc(F)ccc3F)c(=O)c1n2C 447 nM, Cc1cc2c(s1)c1cnn(Cc3c(Cl)ccc(C)c3F)c(=O)c1n2C 562 nM, COc1cccc(Cn2ncc3c4sc(S(C)=O)cc4n(C)c3c2=O)c1 (stereo not given) 146 nM
